Bioassay records as filed in PubChem BioAssay.
DUX4 txn inh: blocks DUX4-driven transcriptional activation. AID 1224904. 37,000 compounds, 0.8% hits. 293T-iDUX4 ZSCAN4-Gaussia luciferase reporter, 24 h; active compounds read low. activity change, negative = inhibition, % (test concentration not listed);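 active = mean inhibition of at least 10% in the main channel, exceeding the control channel by a set limit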;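 also: 0% = median of neutral control wells and -100% = median of positive control wells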
Active calls of the source: *; ! = a repeat was not active. This is one part of a sample in which hits are shown more often than they occur.

SMILES	DUX4 txn inh
N#Cc1cccc(-c2ccc(C3[C@H]4CNC[C@@H]3N4S(=O)(=O)c3ccccc3)cc2)c1 (stereo partly drawn)	5.9
C[C@@H]1CN([C@H](C)CO)C(=O)c2c(c3ccccc3n2C)-c2ccccc2CO[C@H]1CN(C)S(=O)(=O)c1cccc(C#N)c1	12.8
CN(C)CC(=O)Nc1ccc2c(c1)[C@H]1C[C@H](CC(=O)NC3CCCCC3)O[C@H](CO)[C@H]1O2	2.6
CC(C)(C)[S@](=O)N1Cc2cc(C(=O)NCCc3ccncc3)nc(-c3cccc(-c4cccnc4)c3)c2[C@@H]1CCO	-0.5
C/C=C/c1ccc([C@@H]2[C@@H](CO)N(S(=O)(=O)CC)C23CN(C(=O)CC)C3)cc1	1.3
Cc1ccccc1S(=O)(=O)N(C)C[C@H]1OCc2ccccc2-c2c(n(C)c3ccccc23)C(=O)N([C@H](C)CO)C[C@@H]1C	-35.3*
CC(C)NC(=O)N(C)C[C@@H]1Oc2cc(C#Cc3ccccn3)ccc2S(=O)(=O)N([C@H](C)CO)C[C@@H]1C	-0.1
C[C@@H]1CN([C@H](C)CO)C(=O)c2c(c3ccccc3n2C)-c2ccccc2CO[C@@H]1CN(C)S(=O)(=O)c1ccc(C(F)(F)F)cc1	-0.5
OC[C@H]1[C@H](c2ccc(C#Cc3ccccc3F)cc2)[C@@H]2CN(CC3CCOCC3)CCCCN12	-12.8*
C[C@H]1CCCCO[C@@H](CN(C)C(=O)Cc2ccccc2)[C@@H](C)CN([C@@H](C)CO)C(=O)c2cc(NS(C)(=O)=O)ccc2O1	-3.8
Cc1ccccc1S(=O)(=O)N1[C@H](C#N)[C@H](c2ccc(-c3ccc(F)cc3)cc2)[C@H]1CO	-4.4
COc1ccc2c3c(n(C)c2c1)[C@H](CO)N(CC1CC1)CC31CN(C(=O)NC2CCCC2)C1	2.3
CC(=O)N1CCCCN2[C@H](CO)[C@@H](c3ccc(C#Cc4ccccc4F)cc3)[C@H]2C1	-7.4
O=S(=O)(c1cccs1)N1CCCCN2[C@H](C1)[C@H](c1ccc(Br)cc1)[C@@H]2CO	-7.4
C/C=C/c1ccc([C@H]2[C@H](CO)N3CCCCN(C(=O)Nc4ccc(F)cc4)C[C@@H]23)cc1	8.0
COCC#Cc1ccc([C@@H]2[C@@H](CO)N3CCCCN(Cc4ccncc4)C[C@H]23)cc1	23.9
C[C@H]1CN([C@@H](C)CO)S(=O)(=O)c2ccc(C#Cc3ccccc3F)cc2O[C@H]1CN(C)C(=O)Cc1cccnc1	-0.2
Cn1cnc(S(=O)(=O)N2CCCCN3[C@H](CO)[C@H](c4ccc(-c5cccc(F)c5)cc4)[C@@H]3C2)c1	6.4
O=S(=O)(c1ccccc1F)N1C[C@@H]2N[C@H](C1)C2c1ccc(-c2ccncc2)cc1 (stereo partly drawn)	-3.8
Cc1ccc(S(=O)(=O)N2CC[C@@H]3[C@H]2c2cc(-c4ccccc4F)ccc2N(C)[C@H]3CO)cc1	0.2
COc1ccc(C#Cc2ccc([C@H]3[C@@H](CO)N4CCCCN(Cc5ccncc5)C[C@H]34)cc2)cc1	-32.2*
O=C(C[C@H]1CC[C@@H](NC(=O)Nc2ccccc2F)[C@H](CO)O1)NCc1ccc(Cl)cc1	4.3
C[C@H]1CN([C@@H](C)CO)C(=O)CCCn2nncc2CO[C@@H]1CN(C)C(=O)Nc1ccc2c(c1)OCCO2	5.3
C[C@H](CO)N1C[C@H](C)[C@@H](CN(C)CC2CC2)OCc2ccccc2-c2ccccc2C1=O	5.0
OC[C@@H]1[C@@H](c2ccc(C#CC3(O)CCCC3)cc2)[C@H]2CN(Cc3ccccc3F)CCCCN12	7.3
SMILES	DUX4 txn inh
CC(=O)N1CC[C@H]2[C@@H]1c1cc(-c3cccc(F)c3)ccc1N(C)[C@H]2CO	23.7
CCCN1C[C@@H](C)[C@@H](OC)CN(C)C(=O)c2cc(NS(=O)(=O)c3ccccc3)ccc2OC[C@H]1C	6.9
COc1ccc(C#Cc2ccc([C@@H]3[C@@H](CO)N4CCCCN(Cc5ccncc5)C[C@@H]34)cc2)cc1	-45.3*
COc1ccccc1-c1ccc2c(c1)O[C@@H](CN(C)C(=O)Nc1cccc(F)c1)[C@@H](C)CN([C@@H](C)CO)S2(=O)=O	-1.9
C[C@@H]1CN([C@H](C)CO)C(=O)Cc2cc(NC(=O)NC3CCCCC3)ccc2O[C@@H]1CN(C)C(=O)Nc1ccc(C(F)(F)F)cc1	-0.1
CC(C)N(C[C@@H]1N[C@H](CO)[C@@H]1c1ccccc1)C(=O)CN1CCOCC1	0.1
CCCNC(=O)[C@H]1[C@H](CO)[C@H]2Cn3c(ccc(-c4ccc(F)cc4)c3=O)[C@@H]1N2C	-3.3
CC(C)CC#Cc1cnc2c(c1)C(=O)N([C@H](C)CO)C[C@@H](C)[C@H](CN(C)Cc1cccc(F)c1)O2	-3.2
COc1ccc2c3c(n(C)c2c1)[C@H](CO)N(C(C)=O)CC31CN(C(=O)c2ccccc2)C1	-30.2*
CN1CCCCN2[C@H](CO)[C@H](c3ccc(C#Cc4ccccc4F)cc3)[C@@H]2C1	6.2
CCC(=O)N1CCCCN2[C@@H](CO)[C@@H](c3ccc(-c4cccc(C#N)c4)cc3)[C@@H]2C1	15.5
C[C@@H]1CN([C@H](C)CO)C(=O)c2c(c3ccccc3n2C)-c2ccccc2CO[C@H]1CN(C)S(C)(=O)=O	7.6
C[C@@H]1CN([C@H](C)CO)C(=O)c2c(c3ccccc3n2C)-c2ccccc2CO[C@H]1CN(C)S(=O)(=O)c1ccc(F)cc1	-29.1*
O=S(=O)(c1ccc(F)cc1)N1CCCCN2[C@H](CO)[C@@H](c3ccc(C#CC4CC4)cc3)[C@@H]2C1	-9.2
O=C(c1ccccc1)N1CC[C@@H]2[C@@H](CO)Nc3ccc(C#Cc4cccc(F)c4)cc3[C@@H]21	-43.4*
COc1ccc2c3c([nH]c2c1)[C@@H](CO)N(C(=O)c1ccc(F)cc1)CC31CCN(C(=O)NC(C)C)CC1	-15.7*
COc1ccc2c3c(n(C)c2c1)[C@@H](CO)N(C(=O)CC1CC1)CC31CCN(Cc2nccs2)CC1	16.7
O=C(c1ccc(F)cc1)N1CC[C@@H]2[C@H]1c1cc(-c3ccccc3F)ccc1N[C@@H]2CO	18.8
CCCC#Cc1ccc([C@H]2[C@H]3CN(S(=O)(=O)Cc4ccccc4)CCCCN3[C@H]2CO)cc1	11.1
COc1ccc(C#Cc2ccc([C@H]3[C@H](CO)N4CCCCN(C)C[C@@H]34)cc2)cc1	-26.2*
C[C@H](CO)N1C[C@H](C)[C@@H](CN(C)C(=O)[C@@H]2CCCN2C)OCc2ccccc2-c2ccccc2C1=O	8.8
O=C(C[C@@H]1C[C@H]2c3cc(NC(=O)Nc4ccccc4F)ccc3O[C@H]2[C@H](CO)O1)NCc1cc(F)ccc1F	-52.4*
O=C(NCCN1CCCCC1)[C@H]1N[C@H]2c3ccc(-c4ccccc4)c(=O)n3C[C@H]2[C@@H]1CO	-0.6
OC[C@@H]1[C@H](c2ccc(-c3cccc(F)c3)cc2)[C@H]2CN(Cc3cncnc3)CCCCN12	6.4
OC[C@@H]1[C@@H](c2ccc(C#Cc3ccccc3)cc2)[C@H]2CN(Cc3cncnc3)CCCCN12	-3.9
O=C(O)C[C@@H]1C[C@H]2c3cc(NS(=O)(=O)c4ccc(F)cc4)ccc3O[C@H]2[C@H](CO)O1	4.5
Cc1cccc(S(=O)(=O)N2C[C@@H]3N[C@H](C2)C3c2ccc(-c3ccccc3C)cc2)c1 (stereo partly drawn)	-72.6*!
C[C@@H](O)C#Cc1ccc([C@H]2[C@H]3CN(S(=O)(=O)c4ccccc4)CCCCN3[C@H]2CO)cc1	1.6
